# Compound activity from PubChem.
# Only some compounds are listed: those with a hit (about 6.9% of all), similar ones and a draw of the others.
# Giardia kill: Giardia lamblia killing; actives 0.15% (n = 340,000); Giardia lamblia trophozoite viability; activity change, % at 7.66 µM, hits read low; in the data active = activity change below about -80%; inconclusive = between about -30% and that limit;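 also: parasites exposed to compound for two days anaerobically before the ATP read; % is scaled to controls: 0 for no effect and ±100 for the full control effect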
#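 Viability, read as ATP luminescence: trophozoites at 100 cells/well, compound added, 48 hrs anaerobic at 37 deg C, then 15-30 min room-temperature development before reading.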
# IL1B secr inh: inhibitors of inflammasome signaling (IL-1 beta secretion); actives 4.7% (n = 360,000); activity change, % at 57.5 µM; AID 743279; THP-1 LPS/ATP IL-1B secretion, AlphaLISA, 16 h; active compounds read low; in the data active = activity change below about -50%; inconclusive = mostly about -30% to -49%; also: % is scaled to controls: 0 for no effect and ±100 for the full control effect
#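 THP-1 cells pretreated 1 hr with compounds (up to 57.5 uM final), then stimulated with LPS (250 ng/mL final) plus ATP (1.25 mM final); secreted IL-1B measured by AlphaLISA after 16 hr, decreased signal indicating inhibition.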
# SW480 rereplic: inducers of DNA re-replication in SW480 colon cancer cells. Potency, µM (top dose mostly 46.1 µM), without a hit: top-dose re-replication activation, most hits filed as activators. SW480 DNA re-replication, Hoechst DNA content imaging, 48 h. actives 1.8% (n = 340,000). AID 624297; also: potency is read from the fitted curve at half-maximal effect; % of control where 0% means no effect; nearly all actives have a fitted effect of over 55% in size
#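 Treated cells incubate 48 hr (37 C, 5% CO2), are stained 40 min with Hoechst, and nuclear fluorescence is enumerated; a rise in nuclei with high DNA signal marks re-replication.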
# Vif-A3F inh: blocks the Vif interaction with APOBEC3F | HeLa A3F-eYFP + Vif (tagged APOBEC3F with the HIV-1 protein that degrades it), YFP fluorescence increase | Potency, µM (top dose mostly 46.1 µM), inactives show top-dose activity, negative = active | actives 0.2% (n = 390,000) | AID 602313; also: potency is read from the fitted curve at half-maximal effect; % of control where 0% means no effect; nearly all actives have a fitted effect of over 65% in size
#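 Fluorescence increase (Ex 488/Em 500-530) after overnight compound treatment at 37 deg C flags inhibition of Vif-driven A3F-eYFP loss in stable HeLa A3F-eYFP/Vif cells seeded overnight beforehand.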
# MCF10A rereplic: inducers of DNA re-replication in MCF 10A breast cells; MCF 10A DNA re-replication, Hoechst nuclear intensity, 48 h; Potency, µM (series often up to 46.1 µM), for inactives: top-dose activity, positive = re-replication, actives largely listed as activators; actives 2.9% (n = 350,000); also: potency is read from the fitted curve at half-maximal effect; % of control where 0% means no effect; nearly all actives have a fitted effect of over 50% in size
# Vif-A3G inh: Vif-A3G binding inhibition; Q9HC16; actives 0.076% (n = 410,000); Potency, µM (series often up to 46.1 µM), inactives show at the highest dose activity, negative = active, usual class: inhibitors; HeLa A3G-eYFP + Vif (tagged APOBEC3G with the HIV-1 protein that degrades it), YFP fluorescence, overnight; also: potency is read from the fitted curve at half-maximal effect; % is scaled to controls: 0 for no effect and ±100 for the full control effect; nearly all actives have a fitted effect of over 60% in size
# Target sequence (Q9HC16 whole entry, looked up): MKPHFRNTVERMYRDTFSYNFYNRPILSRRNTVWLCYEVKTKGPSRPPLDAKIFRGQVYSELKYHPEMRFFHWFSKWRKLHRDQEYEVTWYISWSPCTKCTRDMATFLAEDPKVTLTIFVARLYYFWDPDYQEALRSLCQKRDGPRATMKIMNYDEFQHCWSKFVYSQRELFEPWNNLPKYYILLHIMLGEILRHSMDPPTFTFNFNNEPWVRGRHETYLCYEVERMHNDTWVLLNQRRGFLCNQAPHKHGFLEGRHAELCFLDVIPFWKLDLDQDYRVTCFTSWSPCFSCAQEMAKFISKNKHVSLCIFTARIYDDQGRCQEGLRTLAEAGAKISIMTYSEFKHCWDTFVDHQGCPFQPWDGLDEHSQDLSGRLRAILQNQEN
#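 HeLa cells stably expressing Vif and C-terminally eYFP-tagged A3G, seeded overnight at 37 deg C, then exposed to compound by pintool overnight at 37 deg C. Rise in yellow fluorescence (Ex 488/Em 500-530, Acumen) marks blocked Vif-driven A3G degradation.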
# * = called active by the depositor; ? = inconclusive; . = not tested or not shown; [ ] = another dose, or the depositor's remark. Unless noted, calls follow the shape of the dose curve; as a rule, active = well fitted curve in the direction sought with a large enough effect; inconclusive = small, poorly fitted or top-dose-only effect, or another doubt; inactive = no such curve, though single readings can be large; an effect the other way counts as inactive or inconclusive.
SMILES,Giardia kill,IL1B secr inh,SW480 rereplic,Vif-A3F inh,MCF10A rereplic,Vif-A3G inh
CCCCN(CC(O)COc1cccc(C)c1)CC(O)COc1cccc(C)c1 (stereo not given),8,-100*,?,-11%,?,-9%
Nc1nc(SCC(=O)NCc2ccco2)[nH]c(=O)c1-c1ccccc1,6,28,?,0%,27%,-1%
CN(C)c1cc2c(c(N(C)C)c1)C(=O)c1ccccc1C2=O,-28,-50*,-2%,6%,?,4%
Cc1ccc(-c2c(C#N)c(N)nc3c2CCCCC3)cc1,-10,14,2%,1%,1%,3%
COc1cc2c(cc1OC)CN(c1ccc([N+](=O)[O-])cc1Cl)CC2,50,-88*,-2%,-3%,?,-4%
C=CCNc1nc(-c2cccs2)c(CC(=O)O)s1,-25,-1,-6%,-17%,24%,-3%
O=c1c2ccccc2nc(/C=C/c2cc(Br)ccc2O)n1CCCO,-4,-101*,?,?,?,-8%
CO/N=C\c1cc(C(=O)c2ccc(Cl)cc2Cl)cn1C,-1,-62*,?,-1%,?,-3%
COc1ccccc1N1CCN(C(=O)c2cc3c(=O)oc4ccccc4c3s2)CC1,.,.,.,2%,.,2%
CCc1nc2ccc(C(=O)NCCOc3ccc(OC)cc3)cn2c1N(C)Cc1cccs1,.,-52*,.,.,.,-8%
COc1cc(C2C3=C(CCCC3=O)Nc3[nH]n(-c4ccccc4)c(=O)c32)ccc1OC(C)=O (stereo not given),-5,0,21µM*,0%,7.3µM*,-6%
Cc1ccc(S(=O)(=O)NCCSc2nnnn2-c2ccc(Cl)c(C(=O)O)c2)cc1,.,.,.,1%,.,1%
N#Cc1c(N)nc(SC2CCCCC2=O)c(C#N)c1-c1ccco1 (stereo not given),-18,-14,-3%,8%,-7%,1%
Cc1ccc(NC2=C/C(=N/S(=O)(=O)c3cccs3)c3ccccc3C2=O)cc1,-24,-89*,?,3%,8.2µM*,-11%
Cc1ccc(/C=N/n2c(COc3ccccc3)n[nH]c2=S)cc1,-6,0,-15%,-3%,-2%,-1%
CN=C(N)NC(=O)Nc1c(C)cccc1C,2,.,16µM*,-20%,0%,3%
CC(C)(C)N=Cc1c(O)ccc2oc3c(c12)CCCC3,4,42,4%,-29%,14%,-2%
O=c1oc2c(O)cccc2cc1-c1nc2ccccc2[nH]1,?,-11,3.3µM*,?,?,-12%
Cc1occc1C(=O)NC(C)CCc1ccccc1 (stereo not given),4,-4,1%,.,21µM*,2%
O=C(NCc1ccc2c(c1)OCO2)c1c(F)c(F)c(F)c(F)c1F,28,-65*,-2%,0%,0%,1%
Cc1cnc2c(C)ccc(C)c2c1/C=C/c1ccc(N(C)C)cc1,.,.,.,.,.,-2%
Cc1nc2ccn(Cc3ccco3)c(=O)c2cc1C(=O)NCc1ccc(F)cc1,.,.,.,0%,.,-5%
COc1ccc(NC(=S)Nc2ncccc2C)c(OC)c1,15,-78*,?,1%,-8%,11µM*
COc1ccc(-n2nc3cc(C)c(N)cc3n2)cc1Cl,18,-10,15µM*,0%,3.3µM*,-2%
O=C(N/N=C/c1ccc(O)cc1O)c1ccc(NC(=O)C2CCCCC2)cc1,9,267,16µM*,-13%,?,?
